“And” between values parts separate entries of the source, which are not always exact repeats. Equal values may be shown once. Inconclusive results are not listed. The source made the active and inactive calls. Calls follow the shape of the dose curve; as a rule, active = well fitted curve in the direction sought with a large enough effect; inconclusive = small, poorly fitted or top-dose-only effect, or another doubt; inactive = no such curve, though single readings can be large; an effect the other way counts as inactive or inconclusive.
What was measured:
KB-3-1 = experiment: Cytotoxic Profiling of Annotated Libraries Using Quantitative High-Throughput Screening (AID 1296008); settings: Five cell lines viability, CellTiter-Glo ATP luminescence, 48-72 h; max response: stronger effect = lower value; also: nearly all actives have a fitted effect of over 60% in size; as to max response: % is scaled to controls: 0 for no effect and ±100 for the full control effect
In short: (§1)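 Cells exposed to compounds for 48 or 72 hr at 37 degrees Celsius. Viability read as ATP-coupled luminescence with CellTiter-Glo after 10 min at room temperature.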

NIH3T3 [1] = experiment: as above; settings: Five cell lines viability, CellTiter-Glo ATP luminescence, 48-72 h; max response: stronger effect = lower value
In short: as §1

CRL-7250 = normal cell line; experiment: qHTS assay to identify novel small-molecules to repurpose for Merkel cell carcinoma treatment (AID 1296009); settings: MCC and control cell lines, CellTiter-Glo viability, 72 h; at 44.8 µM (top of the series) unless noted; also: nearly all actives have a fitted effect of over 60% in size
In short: (§2)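 Cells were treated for 72 hr at 37 degree celsius with compounds in 8- or 11-point dose response. Viability was read by CellTiter-Glo luminescence, normalized to no-cell (cytotoxicity) and DMSO controls.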

HACAT = experiment: as above; settings: MCC and control cell lines, CellTiter-Glo viability, 72 h; at 44.8 µM (top of the series) unless noted
In short: as §2

NIH3T3 [2] = experiment: as above; settings: MCC and control cell lines, CellTiter-Glo viability, 72 h; at 44.8 µM (top of the series) unless noted
In short: as §2

C33A = experiment: Primary qHTS to identify gynecologic anti-cancer compounds using libraries of approved drugs and bioactive compounds (AID 1345084); settings: Gynecologic cancer cell panel viability, ATPlite luminescence, 48 h; series mostly up to 57.5 µM; also: % is scaled to controls: 0 for no effect and ±100 for the full control effect; nearly all actives have a fitted effect of over 55% in size
In short: (§3)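 48 h compound exposure at 37 C, 5% CO2; five-point qHTS. ATPlite luminescence readout of cell ATP.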

CAOV3 = experiment: as above; settings: Gynecologic cancer cell panel viability, ATPlite luminescence, 48 h; series mostly up to 57.5 µM
In short: as §3

CASKI = experiment: as above; settings: Gynecologic cancer cell panel viability, ATPlite luminescence, 48 h; series mostly up to 57.5 µM
In short: as §3

Es-2 = experiment: as above; settings: Gynecologic cancer cell panel viability, ATPlite luminescence, 48 h; series mostly up to 57.5 µM
In short: as §3

HeLa = experiment: as above; settings: Gynecologic cancer cell panel viability, ATPlite luminescence, 48 h; series mostly up to 57.5 µM
In short: as §3

Hek293T [3] = experiment: as above; settings: Gynecologic cancer cell panel viability, ATPlite luminescence, 48 h, control line for the selectivity index; series mostly up to 57.5 µM
In short: as §3

JEG-3 = experiment: as above; settings: Gynecologic cancer cell panel viability, ATPlite luminescence, 48 h; series mostly up to 57.5 µM
In short: as §3

OV90 = experiment: as above; settings: Gynecologic cancer cell panel viability, ATPlite luminescence, 48 h; series mostly up to 57.5 µM
In short: as §3

HEK293T [4] = experiment: qHTS assay to identify novel small-molecules to repurpose for Merkel cell carcinoma treatment (AID 1296009); settings: MCC and control cell lines, CellTiter-Glo viability, 72 h; at 44.8 µM (top of the series) unless noted; also: nearly all actives have a fitted effect of over 60% in size
In short: as §2

COc1ccccc1CN[C@H]1C2CCN(CC2)[C@H]1C(c1ccccc1)c1ccccc1
inactive: max response (KB-3-1) -8.54% | outcome (NIH3T3 [1]) | outcome (CRL-7250) | outcome (HACAT) | outcome (NIH3T3 [2]) | Potency (C33A) | Potency (CAOV3) | Potency (CASKI) | Potency (Es-2) | Potency (HeLa) | Potency (Hek293T [3]) | Potency (JEG-3)

CC(C)(C)c1cc(C(C)(C)C)c2c(c1)C(O)(C(F)(F)F)C(=O)O2 (stereo not drawn)
inactive: outcome (KB-3-1) | outcome (NIH3T3 [1]) | outcome (CRL-7250) | outcome (HACAT) | outcome (NIH3T3 [2]) | Potency (C33A) | Potency (CASKI) | Potency (Es-2) | Potency (HeLa) | Potency (Hek293T [3]) | Potency (JEG-3) | Potency (OV90)

OCCCCC#Cc1cncc(OC[C@@H]2CCN2)c1
inactive: max response (KB-3-1) -3.78% | outcome (NIH3T3 [1]) | outcome (CRL-7250) | outcome (HACAT) | outcome (NIH3T3 [2]) | Potency (C33A) | Potency (CAOV3) | Potency (CASKI) | Potency (Es-2) | Potency (HeLa) | Potency (Hek293T [3]) | Potency (JEG-3) | Potency (OV90)

O=c1[nH]cc(N(CCCl)CCCl)c(=O)[nH]1
inactive: max response (KB-3-1) -15%

CNC(C)C(O)c1ccc(O)cc1 (stereo not drawn)
inactive: max response (KB-3-1) -2.38% and -4.74%

O=C1C[C@@H]2OCC=C3CN4CC[C@]56c7ccccc7N1[C@H]5[C@H]2[C@H]3C[C@H]46
inactive: max response (KB-3-1) -9.91% | outcome (KB-3-1) | max response (NIH3T3 [1]) 3.86% | outcome (CRL-7250) | outcome (HACAT) | Potency (C33A) | Potency (CASKI) | Potency (Es-2) | Potency (HeLa) | Potency (Hek293T [3]) | Potency (JEG-3) | Potency (OV90)

C[C@@]1(C(=O)O)CC[C@]2(C)CC[C@]3(C)C4=CC(=O)c5cc(O)c(O)cc5[C@]4(C)CC[C@@]3(C)[C@@H]2C1
inactive: outcome (KB-3-1) | outcome (NIH3T3 [1]) | outcome (CRL-7250) inactive [at 17.4 µM] | outcome (HACAT) inactive [at 17.4 µM] | outcome (NIH3T3 [2]) inactive [at 17.4 µM] | Potency (C33A) | Potency (CAOV3) | Potency (CASKI) | Potency (Es-2) | Potency (HeLa) | Potency (Hek293T [3]) | Potency (JEG-3) | Potency (OV90)

COCC1OC(=O)c2coc3c2C1(C)C1=C(C3=O)C2CCC(=O)C2(C)CC1O (stereo not drawn)
inactive: outcome (KB-3-1) | outcome (NIH3T3 [1]) | outcome (CRL-7250) | outcome (HACAT) | outcome (HEK293T [4]) | outcome (NIH3T3 [2]) | Potency (C33A) | Potency (CAOV3) | Potency (CASKI) | Potency (Es-2) | Potency (HeLa) | Potency (Hek293T [3]) | Potency (JEG-3) | Potency (OV90)

Cc1cccc(NC(=O)N[C@@H]2N=C(c3ccccc3)c3ccccc3N(C)C2=O)c1
inactive: max response (KB-3-1) 9% | outcome (NIH3T3 [1]) | outcome (CRL-7250) | outcome (HACAT) | outcome (NIH3T3 [2]) | Potency (C33A) | Potency (CASKI) | Potency (Es-2) | Potency (HeLa) | Potency (Hek293T [3]) | Potency (JEG-3) | Potency (OV90)

CC1=C2C(=O)C3[C@@H](CC=C4C[C@@H](O)CC[C@@]43C)[C@@H]2CC[C@]12O[C@@H]1C[C@H](C)CN[C@H]1[C@H]2C (stereo partly drawn)
inactive: outcome (KB-3-1) | outcome (NIH3T3 [1]) | outcome (CRL-7250) inactive [at 17.4 µM] | outcome (HACAT) inactive [at 17.4 µM] | outcome (NIH3T3 [2]) inactive [at 17.4 µM] | Potency (C33A) | Potency (CAOV3) | Potency (CASKI) | Potency (Es-2) | Potency (HeLa) | Potency (Hek293T [3]) | Potency (JEG-3) | Potency (OV90)

O=C(CCl)c1ccc(Oc2ccc(C(=O)CCl)cc2)cc1
inactive: max response (KB-3-1) 0.148%

CCC(C)(OC(C)=O)C(=O)O[C@H]1[C@H](OC(C)=O)C[C@@H]2[C@@](C)([C@@H]3C[C@H]4C=CO[C@H]4O3)[C@H](C)C[C@H](OC(C)=O)[C@@]2(COC(C)=O)[C@@]12CO2 (stereo partly drawn)
inactive: max response (KB-3-1) 8.14% | outcome (NIH3T3 [1]) | outcome (CRL-7250) inactive [at 17.4 µM] | outcome (HACAT) inactive [at 17.4 µM] | outcome (HEK293T [4]) inactive [at 17.4 µM] | outcome (NIH3T3 [2]) inactive [at 17.4 µM] | Potency (C33A) | Potency (CAOV3) | Potency (CASKI) | Potency (Es-2) | Potency (HeLa) | Potency (Hek293T [3]) | Potency (JEG-3) | Potency (OV90)

— PubChem BioAssay (NCATS)
